This is a sample that favours compounds with a hit; in the whole collection about 11% have one here.
HSD17B inhib: blocks hydroxysteroid 17-beta dehydrogenase activity; Q99714; recombinant HSD17B10, NADH fluorescence kinetic; Potency, µM (series often up to 57.1 µM), for the others: at the top dose activity change, negative = inhibition, usual class: inhibitors; 75,000 compounds, 7.6% hits; AID 893;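 further: the protocol describes HADH2 (HSD17B10) and not the HSD17B4 of the title; nearly all actives have a fitted effect of over 70% in size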
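Enzyme plus compound, 15 min room temperature; substrate mix added (NAD+ 1 mM, beta-hydroxybutyryl-CoA 90 uM final); plates read kinetically for NADH fluorescence. HADH2 was His-tagged, E. coli-derived, 20 nM.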
ERK AVP inh: inhibitors of vasopressin-stimulated ERK signaling pathway; HEK293-V1b, vasopressin-stimulated pERK AlphaScreen; Potency, µM (highest dose often 57.5 µM), for inactives: at the top dose activity, negative = inhibition, actives largely listed as inhibitors; 72,000 compounds, 0.99% hits; AID 995; further: nearly all actives have a fitted effect of over 55% in size
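HEK293 cells stably expressing V1b receptor, preincubated 30 min at 37 °C with compound, then stimulated 5 min with 25 nM vasopressin. Phospho-ERK by AlphaScreen SureFire after 5 h RT; normalized to DMSO and vasopressin; AC50 by Hill fit.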
PK Bst: pyruvate kinase (B. stearothermophilus) modulation. purified pyruvate kinase, luminescence ATP production; ribose 5-phosphate activator present at AC10. Potency, µM. 51,000 compounds, 1.2% hits. AID 361; in the data active means potency below about 11 µM; inconclusive means mostly about 12 µM to 25 µM;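 the screen sought inhibitors and activators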;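 further: scaled between full activation by ribose 5 phosphate and full inhibition by luteolin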
ALOX15 inhib: inhibitors of human 15-lipoxygenase (ALOX15) | purified 15hLO-1, xylenol orange hydroperoxide absorbance | Potency, µM (doses to about 57.1 µM), without a hit: at the top dose activity change, negative = inhibition, usual class: inhibitors | 74,000 compounds, 1.4% hits; further: nearly all actives have a fitted effect of over 55% in size
Target sequence (P16050 whole entry, looked up): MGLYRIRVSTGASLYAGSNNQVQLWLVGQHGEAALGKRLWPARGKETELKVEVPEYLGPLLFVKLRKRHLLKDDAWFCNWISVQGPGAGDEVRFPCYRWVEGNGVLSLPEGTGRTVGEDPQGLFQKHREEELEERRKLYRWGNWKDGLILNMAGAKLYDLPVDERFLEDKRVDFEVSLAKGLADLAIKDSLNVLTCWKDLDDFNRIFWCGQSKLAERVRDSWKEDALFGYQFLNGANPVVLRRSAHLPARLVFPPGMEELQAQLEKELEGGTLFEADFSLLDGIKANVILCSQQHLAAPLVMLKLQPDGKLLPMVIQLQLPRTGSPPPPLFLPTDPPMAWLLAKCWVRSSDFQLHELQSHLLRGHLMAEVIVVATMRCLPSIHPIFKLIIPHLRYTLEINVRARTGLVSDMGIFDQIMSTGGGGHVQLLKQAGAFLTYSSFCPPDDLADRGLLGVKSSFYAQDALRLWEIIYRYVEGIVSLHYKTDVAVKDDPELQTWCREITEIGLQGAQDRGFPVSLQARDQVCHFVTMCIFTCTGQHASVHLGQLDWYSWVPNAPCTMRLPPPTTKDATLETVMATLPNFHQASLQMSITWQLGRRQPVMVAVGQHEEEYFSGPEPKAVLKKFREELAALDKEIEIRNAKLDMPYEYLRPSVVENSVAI
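Quantitative HTS in 25 mM Hepes pH 7.5 containing 0.01% Triton X-100: human 15hLO-1 at 40 nM, arachidonic acid at 50 uM, 6 min turnover. Product quantified via ferrous oxidation/xylenol orange, 573:405 nm absorbance ratio.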
Luciferase inh: firefly luciferase inhibition. P08659. purified firefly luciferase, luminescence, 8 min. Potency, µM (doses to about 57.1 µM), inactives show at the highest dose activity change, negative = inhibition, most hits filed as inhibitors. 72,000 compounds, 2.2% hits. AID 411; further: nearly all actives have a fitted effect of over 40% in size
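Luminescence read-out after 8 min at room temperature; enzyme reaction used luciferin plus 10 uM ATP (linear range) in imidazole buffer pH 7.2 with KCl, MgCl2, Tween 20 and BSA. Each sample was run as a titration.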
HADH2 inh: inhibitors of human HADH2 dehydrogenase; Q99714; recombinant HADH2, NADH fluorescence, beta-hydroxybutyryl-CoA; 73,000 compounds, 3.4% hits; Potency, µM (top dose mostly 57.1 µM), without a hit: at the highest dose activity change, negative = inhibition, most hits filed as inhibitors; further: nearly all actives have a fitted effect of over 60% in size
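His-tagged recombinant enzyme from E. coli, 20 nM, preincubated 15 min RT with compound; reaction started with 1 mM NAD+ and 90 uM beta-hydroxybutyryl-CoA in 100 mM Tris-HCl pH 9.0. NADH fluorescence (ex 360/em 450) read over 4 min; last-minus-first difference.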
* = called active by the depositor; i = inactive; ? = inconclusive; . = no result given; [ ] = dose if it differs, or a comment. Unless noted, the call rests on the fitted dose curve; in most records, active means well fitted curve in the direction sought with a large enough effect; inconclusive means small, poorly fitted or top-dose-only effect, or another doubt; inactive means no such curve, though single readings can be large; an effect the other way counts as inactive or inconclusive. Unless noted, on the % scale 0 is the no-effect control and ±100 the full control effect; potency means the concentration at half of the fitted maximal effect.

SMILES	HSD17B inhib	ERK AVP inh	PK Bst	ALOX15 inhib	Luciferase inh	HADH2 inh
O=C(CCc1nc2ccccc2[nH]1)Nc1ccccc1	7%	1%	>57	0%	-2%	3%
O=C(/C=C/c1ccc(O)c(O)c1)O[C@H]1C[C@@](O)(C(=O)O)CC(O)C1O (some centres not stated)	-8%	-9%	.	-12%	.	.
CCOC(=O)c1c(NC(=O)c2cccs2)sc(C)c1CC	25µM*	66%	.	-7%	5%	25µM*
CCOC(=O)c1[nH]c2ccc(OC)cc2c1NC(=O)C(C)N1CCC2(CC1)OCCO2 (configuration not stated)	25µM*	?	>57	12%	-4%	?
Nc1nncn1C(=O)c1cccs1	3%	-13%	2.5*	6%	3%	?
CCn1c2ccccc2c2nnc(NCCCO)nc21	-1%[11.4 µM]	-12%[11.5 µM]	.	5%[11.4 µM]	0%[11.4 µM]	3%[11.4 µM]
CC(=O)OC[C@@H]1O[C@H](C/C=N\OC[C@@H](O)[C@H]2O[C@H]3OC(C)(C)O[C@H]3[C@@H]2O)C=C[C@@H]1OC(C)=O	8%[11.4 µM]	18%[11.5 µM]	.	4%[11.4 µM]	-1%[11.4 µM]	-10%[11.4 µM]
CCCc1cc(=O)n2c(nc3ccccc32)[nH]1	25µM*	-14%	.	0%	-29%	?
CN(C)C(=O)c1ccc(-c2nc(N3CCOCC3)c3ccccc3n2)cc1	?	-27%	.	?	-1%[2.29 µM]	-15%
O=c1c(-c2cccs2)nc2cnc(Oc3ccccc3)nc2n1Cc1cccs1	?	13%	.	-3%	2%[11.4 µM]	12%
O=C(OCc1nnc(-c2ccc(Cl)cc2)o1)c1ccc(=O)n(Cc2ccccc2)n1	6%	-12%	9.8*	20µM*	-1%	10%
CC1CN(c2oc(-c3ccco3)nc2C#N)CC(C)O1 (configuration not stated)	25µM*	-27%	>57	0%	-1%	32µM*
C[N+](C)(C)CC(=O)N/N=C\c1ccncc1	7%[11.4 µM]	-24%[11.5 µM]	.	4%[11.4 µM]	4%[11.4 µM]	5%[11.4 µM]
Cc1cc(N)c2ccccc2[n+]1CCCCCCCCCC[n+]1c(C)cc(N)c2ccccc21	32µM*	-2%	.	?	2%	2%
Cc1cc(C)c2nc(N3CCCN(C(=O)c4ccco4)CC3)c(C#N)cc2c1	25µM*	26%	>57	?	-2%	-23%
COc1cc([C@H](O)CO)ccc1O	6%	23%	.	-3%	-1%	-10%
CC(=O)Nc1ccc(NC(=O)c2ccco2)cc1	-1%	-8%	.	1%	-9%	-6%
COc1cc(OC)c(C2C(C(=O)N3CCOCC3)=C(C)NC3=C2C(=O)CC(C)(C)C3)cc1OC (configuration not stated)	1%	-14%	>57	3%	3%	6%
CCOC(=O)c1cc(-c2ccc(N)cc2)sc1N	-22%	-32%	?	25µM*	13µM*	?
Cn1c(C(=O)NC2CC2)cc2c(=O)n(C)c3ccccc3c21	?	-6%	.	2%	-3%	?
CC(C)c1nc(SCC(=O)N2CCCC2)c2ccccc2n1	-7%	?	.	-2%	7.9µM*	-1%
CCOC(=O)c1cccc(NC(=O)CSc2nc3cccnc3n2C)c1	0%	25µM*	>57	-9%	-35%	1%
CSc1nc(NC2CCCC2)c([N+](=O)[O-])c(NC2CCCC2)n1	-5%	-10%	.	-7%[25.6 µM]	0%	5%
CO[C@H]1COC(=O)C/C=C\[C@H](C)[C@H](OC)COC(=O)[C@@H](C)COC(=O)C/C=C\[C@@H]1C	7%[11.4 µM]	-11%[11.5 µM]	.	0%[11.4 µM]	0%[11.4 µM]	8%[11.4 µM]
O=C(CCCc1c[nH]c2ccccc12)N1CCN(c2ccc(N3CCOCC3)nn2)CC1	25µM*	-19%	.	-7%	-8%	?
SMILES	HSD17B inhib	ERK AVP inh	PK Bst	ALOX15 inhib	Luciferase inh	HADH2 inh
CC(=O)c1cccc(S(=O)(=O)N2CCN(c3nc4cc(C)cc(C)c4cc3C#N)CC2)c1	16µM*	32%	>57	-4%	1%	12%
Cn1c(=O)c(-c2ccc(Cl)cc2)nc2cnc(N3CCNCC3)nc21	10µM*	0%	.	?	-13%[11.4 µM]	2%
O=S(=O)(c1ccc(Br)s1)N1CCN(c2ccccn2)CC1	-8%	14%	>57	-27%	1%	-4%
COc1ccc(C(=O)Nc2ccccc2C(=O)NCCN2CCOCC2)cc1	4%	-27%	>57	-4%	-11%	5%
COc1cc(-c2cc(C(=O)N3CCN(c4ccccn4)CC3)c3ccccc3n2)cc(OC)c1OC	?	15%	>57	?	0%	-6%
CCOC(=O)c1oc2cccc(OC(C)=O)c2c1C	20µM*	-18%	>57	-5%	2%	?
COc1nc(-c2ccccc2)ccc1-c1noc(COc2ccccc2)n1	32µM*	48%	>57	?	0%	-6%
COc1ccc2c(c1)c(=O)oc1cc(OCC(=O)NC3CC3)ccc12	13µM*	-16%	>57	-2%	-3%	78%
COc1cc(C(=O)Nc2cc(C)c(OCC(=O)N3CCOCC3)c(C)c2)cc(OC)c1OC	0%	-6%	.	5%	-1%	3%
COc1cc(OC)c(-c2nn3c(-c4ccncc4)nnc3s2)cc1OC	10%	?	>57	2%	3%	-2%
COCCNc1ncnc2ccc(-c3ccc(N(C)C)cc3)cc12	-6%	?	.	-10%	0%[2.29 µM]	-26%
COc1ccc(-c2nc3cnc(N(C)C)nc3n(C)c2=O)cc1	7.9µM*	36%	.	-3%	-8%[11.4 µM]	4%
Cc1cccc(C2Nc3ccccc3C(=O)N2CCc2ccccc2)n1 (configuration not stated)	32µM*	-9%	.	-1%	-12%	?
C[C@]1(c2ccccc2)OC(C(=O)O)=CC1=O	-2%	-4%	.	-20%[25.6 µM]	1%	5%
CCC(=O)Oc1ccc(-c2nc(-c3cccnc3)no2)cc1	1%	-23%	?	2%	13µM*	-17%
c1ccc(-n2ncc3c2ncn2nnnc32)cc1	8%	1%	>57	0%	0%	-3%
CN(C)c1ccc(-c2cc(Nc3ccc(F)cc3)ncn2)cc1	16µM*	?	.	?	-23%[2.29 µM]	?
COC(=O)c1cc(NS(=O)(=O)c2ccc3c(c2)CCC(=O)N3)cc(C(=O)OC)c1	32µM*	13%	>57	?	2%	-1%
Cn1c2ccc(Cl)cc2c2nc3ccccc3nc21	-24%	9%	.	-17%	-5%	0%
CN(C)c1ccc(-c2ccc3ncnc(NCc4ccccc4)c3c2)cc1	-22%	13µM*	.	-6%	1%[2.29 µM]	11%
COc1ccccc1NC(=O)N(Cc1ccco1)Cc1cc2cc(C)cc(C)c2[nH]c1=O	?	-21%	.	10µM*	-9%	-10%

High-throughput results as filed in PubChem BioAssay.
